Measured values reported in PubChem BioAssay (NCATS).
Several values for one entry are separate records, joined by “and”; a condition that tells them apart may be missing. Equal values may be shown once. Results filed as inconclusive are left out. Where a call stands in place of a potency, no number is given. Unmarked numbers belong to inactive results. Activity calls are given as the source filed them. Calls follow the shape of the dose curve; as a rule, active = well fitted curve in the direction sought with a large enough effect; inconclusive = small, poorly fitted or top-dose-only effect, or another doubt; inactive = no such curve, though single readings can be large; an effect the other way counts as inactive or inconclusive.

Legend:
[1] = target: Cytochrome P450 3A7 (Homo sapiens) (UniProt P24462); assay: Cytochrome P450 family 3 subfamily A member 7 (CYP3A7) small molecule antagonists: luciferase biochemical qHTS assay (AID 1963596); conditions: P450-Glo CYP3A7 enzyme luminescence, 1 h; series mostly up to 57.4 µM; also: nearly all actives have a fitted effect of over 40% in size
Outline: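 Enzyme-substrate mix + cpd (DMSO), 10 min RT; + NADPH regen system, 1 h RT; + luciferin detection reagent, 20 min RT; luminescence read. Proluciferin substrate, P450-Glo format, 1536-well qHTS.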

[2] = Viability qHTS for spleen associated tyrosine kinase inhibitor (SYKi) naive MV4-11 cells (AID 1963823); conditions: MV4-11 AML viability, CellTiter-Glo luminescence, 72 h; series mostly up to 45 µM; also: nearly all actives have a fitted effect of over 40% in size; also: potency is read from the fitted curve at half-maximal effect
Outline: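 CellTiter-Glo luminescence, 10 min room-temperature incubation, gave viability. Cells: naive MV4-11 (500/well), treated 72 hr at 37 C, 5% CO2.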

[3] = Viability qHTS for spleen associated tyrosine kinase inhibitor (SYKi) drug resistant MV4-11 cells (AID 1963824); conditions: SYKi-resistant MV4-11 viability, CellTiter-Glo, 72 h; series mostly up to 45 µM; also: nearly all actives have a fitted effect of over 35% in size; also: potency is read from the fitted curve at half-maximal effect
Outline: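 SYK inhibitor-resistant MV4-11 AML cells, 500 per well, added to predispensed compounds and incubated 72 hr at 37 C, 5% CO2. Viability measured by CellTiter-Glo luminescence after 10 min at room temperature.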

[4] = Cellular viability qHTS for adrenocortical cancer (ACC) cell line SW-13 (AID 1963989); conditions: SW-13 ACC cells viability, CellTiter-Glo, 48 h; activity (max response): stronger effect = lower value; also: nearly all actives have a fitted effect of over 65% in size; also: potency is read from the fitted curve at half-maximal effect;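 as to activity (max response): cells grown in serum-free medium with ITS supplement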
Outline: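 IC50 and maximal-response values come from four-parameter logistic fits of titration data. SW-13 cells in serum-free medium received compounds (up to 46 uM final) for 48 h before CellTiter-Glo luminescence.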

[5] = Cellular viability qHTS for adrenocortical cancer (ACC) cell line NCI-H295R (AID 1963990); conditions: CellTiter-Glo ATP luminescence, 48 h; series mostly up to 46.1 µM; also: nearly all actives have a fitted effect of over 60% in size; also: potency is read from the fitted curve at half-maximal effect
Outline: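 Adrenocortical carcinoma cells, suspended at 300 000 cells/mL in serum-free DMEM plus ITS, rested overnight before pin transfer of compound. After two days' incubation, ATP-dependent luminescence was recorded and curve-fitted.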

Chain of Cytochrome P450 3A7 (Homo sapiens) (P24462 whole entry, looked up): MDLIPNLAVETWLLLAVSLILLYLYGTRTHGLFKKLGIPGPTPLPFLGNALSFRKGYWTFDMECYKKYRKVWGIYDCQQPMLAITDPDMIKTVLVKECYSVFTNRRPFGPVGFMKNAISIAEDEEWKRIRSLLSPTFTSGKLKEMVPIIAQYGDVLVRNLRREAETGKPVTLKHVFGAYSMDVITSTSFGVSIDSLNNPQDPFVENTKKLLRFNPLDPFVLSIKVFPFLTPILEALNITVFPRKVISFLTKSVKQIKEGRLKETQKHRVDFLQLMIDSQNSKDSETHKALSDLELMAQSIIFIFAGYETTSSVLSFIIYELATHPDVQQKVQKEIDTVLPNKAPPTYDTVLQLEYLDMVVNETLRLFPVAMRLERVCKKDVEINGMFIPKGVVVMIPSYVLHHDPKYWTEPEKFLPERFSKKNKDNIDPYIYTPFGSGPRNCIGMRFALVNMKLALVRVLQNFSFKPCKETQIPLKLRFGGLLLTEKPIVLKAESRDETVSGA

Structure (SMILES) | Potency [1] | Potency [2] | Potency [3] | activity (max response) [4] | Potency [5] | Potency [4] | activity change, negative = inhibition [1] | viability (% of control) [2] | viability, % of control [3] | activity change, negative = viability loss [5]
CCN(CC)C(=O)c1cccc(C)c1 | inactive | inactive | inactive | 6.94% | inactive | – | – | – | – | –
CC(NC(CCc1ccccc1)C(=O)O)C(=O)N1C(=O)N(C)CC1C(=O)O (stereo not given) | inactive | inactive | inactive | 6.3% | inactive | – | – | – | – | –
Cc1cc(C)cc(NC(=O)Cc2ccc(OC(C)(C)C(=O)O)cc2)c1 | inactive | inactive | inactive | 8.53% | inactive | – | – | – | – | –
Cc1ncc(COP(=O)(O)O)c(C=O)c1O | inactive | inactive | inactive | 7.84% | inactive | – | – | – | – | –
O=C1CC[C@H](C(=O)N2CCCCC2)N1 | inactive | inactive | inactive | -2.75% | inactive | – | – | – | – | –
O=C(N[C@H]1CCC[C@H](CO)C1)C1CCN(c2nc3cc(Cl)c(-c4ccc(Cl)cc4)cc3o2)CC1 | inactive | 16.6 µM (active) | 16.6 µM (active) | -10.9% | 12.6 µM (active) | – | – | – | – | –
CC(=O)N(CC(O)CO)c1c(I)c(C(=O)NCCO)c(I)c(C(=O)NCC(O)CO)c1I (stereo not given) | inactive | inactive | inactive | 7.39% | inactive | – | – | – | – | –
Cn1c(=O)c2c(ncn2C)n(C)c1=O | inactive | inactive | inactive | -5.31% and -10.5% | inactive | – | – | – | – | –
CC(C)NC[C@@H](O)COc1ccc(CC(N)=O)cc1 | inactive | inactive | inactive | 7.4% | inactive | – | – | – | – | –
Nc1nc(=O)n([C@@H]2O[C@H](CO)[C@@H](O)[C@@H]2F)cc1I | inactive | inactive | inactive | 8.37% | inactive | – | – | – | – | –
CCOC(=O)CN1CCCC1=O | inactive | inactive | inactive | 4.08% | inactive | – | – | – | – | –
O=C(O)c1ccccc1-c1ccc(C(F)(F)F)cc1 | inactive | inactive | inactive | 8.51% | inactive | – | – | – | – | –
CCS(=O)(=O)c1ccc(OC)c(C(=O)OC)c1 | inactive | inactive | inactive | 10.8% | inactive | – | – | – | – | –
COc1ccc(CCC(C)=O)cc1 | inactive | inactive | inactive | -3.66% | inactive | – | – | – | – | –
O=C(O)c1cc(-c2ccccc2)nc2ccccc12 | inactive | inactive | inactive | 10.7% | inactive | – | – | – | – | –
COC(=O)c1ccccc1C(=O)c1ccc(OCCN2CCCCC2)cc1 | inactive | inactive | inactive | -0.425% | inactive | – | – | – | – | –
CC(=O)OCC(COC(C)=O)OC(C)=O | inactive | inactive | inactive | 3.85% | inactive | – | – | – | – | –
Cc1cc2c(cc1S(N)(=O)=O)S(=O)(=O)CCC2 | inactive | inactive | inactive | 12.2% | inactive | – | – | – | – | –
CC1(C)O[C@@H]2[C@@H](CO[C@@]3(COS(N)(=O)=O)OC(C)(C)O[C@@H]23)O1 | inactive | inactive | inactive | 9.55% | inactive | – | – | – | – | –
CC1CCN(CCCC(=O)c2ccc(F)cc2)CC1 | inactive | inactive | inactive | -0.695% | inactive | – | – | – | – | –

Structure (SMILES) | Potency [1] | Potency [2] | Potency [3] | activity (max response) [4] | Potency [5] | Potency [4] | activity change, negative = inhibition [1] | viability (% of control) [2] | viability, % of control [3] | activity change, negative = viability loss [5]
Clc1ccc2nsnc2c1NC1=NCCN1 | inactive | inactive | inactive | -2.56% and -8.39% | inactive | – | – | – | – | –
C[C@H]1COc2c(C3(N)CC3)c(F)cc3c(=O)c(C(=O)O)cn1c23 | inactive | inactive | inactive | -1.24% | inactive | – | – | – | – | –
OCC(CO)N[C@H]1C[C@](O)(CO)[C@@H](O)[C@H](O)[C@H]1O | inactive | inactive | inactive | 4.01% | inactive | – | – | – | – | –
CC(O)COc1ccccc1 (stereo not given) | inactive | inactive | inactive | 5.91% | inactive | – | – | – | – | –
CCOc1ccc(NC(C)=O)cc1 | inactive | inactive | inactive | -8.62% | inactive | – | – | – | – | –
C=CC(=O)Nc1cccc(Nc2nc(Nc3ccc(N4CCN(C(C)=O)CC4)cc3OC)ncc2C(F)(F)F)c1 | inactive | 1.64 µM (active) and 1.05 µM (active) | 1.84 µM (active) and 1.86 µM (active) | – | 3.55 µM (active) | 2.24 µM (active) | – | – | – | –
OCc1ccccc1O | inactive | inactive | inactive | 6.34% | inactive | – | – | – | – | –
CCCCCCCCCCCCCCCCCC(=O)OCC(O)CO (stereo not given) | inactive | inactive | inactive | 5.37% | inactive | – | – | – | – | –
CC(C)NC(=O)c1ccc(C=O)cc1 | inactive | inactive | inactive | 10.9% | inactive | – | – | – | – | –
Cc1c(F)c(N2CCNC(C)C2)cc2c1c(=O)c(C(=O)O)cn2C1CC1 (stereo not given) | inactive | inactive | inactive | -0.964% | inactive | – | – | – | – | –
CCOC(=O)C(=O)CCCCCCl | inactive | inactive | inactive | 1.38% | inactive | – | – | – | – | –
COc1cc2c(cc1OC(C)C)[C@H](c1ccc(Cl)cc1)N(c1ccc(N(C)CC3CCC(N4CCN(C)C(=O)C4)CC3)cc1)C(=O)C2 (stereo not given in full) | inactive | 11.8 µM (active) | 9.2 µM (active) and 8.33 µM (active) | – | 22.4 µM (active) | 25.1 µM (active) | – | – | – | –
O=C(O)CN(CCOCCOCCN(CC(=O)O)CC(=O)O)CC(=O)O | – | – | – | -1% | – | – | 3.38% [at 0.91 µM] | 65.2% [at 0.588 µM] | 96.9% [at 0.588 µM] | -8.55% [at 0.587 µM]
CC(=O)Oc1c(C)c(C)c2c(c1C)CC[C@@](C)(CCC[C@H](C)CCC[C@H](C)CCCC(C)C)O2 | inactive | inactive | inactive | 2.68% | inactive | – | – | – | – | –
N[C@@H](CSSC[C@H](N)C(=O)O)C(=O)O | – | – | – | 5.04% | – | – | 0.172% [at 0.91 µM] | 68.4% [at 0.588 µM] | 76.8% [at 0.588 µM] | -0.603% [at 0.587 µM]
C/C=C1\[C@H]2C=C(C)C[C@]1(N)c1ccc(=O)[nH]c1C2 | inactive | inactive | inactive | 12.5% | inactive | – | – | – | – | –
NCCc1ccn[nH]1 | inactive | inactive | inactive | 3.59% | inactive | – | – | – | – | –
CN(C)C(=O)c1cc2cnc(Nc3ccc(N4CCNCC4)cn3)nc2n1C1CCCC1 | inactive | 2.31 µM (active) | 5.17 µM (active) | -9.21% | inactive | – | – | – | – | –
Cc1cccc(-c2nn3c(c2-c2ccnc4ccc(C(N)=O)cc24)CCC3)n1 | inactive | inactive | inactive | 14.6% | inactive | – | – | – | – | –
COCCc1ccccn1 | inactive | 0.075 µM (active) | inactive | -6% | inactive | – | – | – | – | –

Structure (SMILES) | Potency [1] | Potency [2] | Potency [3] | activity (max response) [4] | Potency [5] | Potency [4] | activity change, negative = inhibition [1] | viability (% of control) [2] | viability, % of control [3] | activity change, negative = viability loss [5]
CC(=O)Nc1ccc(CC(=O)O)cc1 | inactive | inactive | inactive | 4.33% | inactive | – | – | – | – | –
CCn1ccc(NS(=O)(=O)c2ccc(N)cc2)nc1=O | inactive | inactive | inactive | 11.1% | inactive | – | – | – | – | –
CC(O)(P(=O)(O)O)P(=O)(O)O | inactive | inactive | inactive | 14.2% | inactive | – | – | – | – | –
Cc1cc(-c2cc(OC(=O)c3ccccc3)ccc2Cl)cc2nnc(Nc3ccc(OCCN4CCCC4)cc3)nc12 | inactive | 2 µM (active) | 1.59 µM (active) | 9.34% | inactive | – | – | – | – | –
CCN[C@@H]1C[C@H](N)[C@@H](OC2OC(CN)=CCC2N)[C@H](O)[C@H]1O[C@H]1OC[C@](C)(O)[C@H](NC)[C@H]1O (stereo not given in full) | – | – | – | -2.24% | – | – | 12% [at 0.91 µM] | 111% [at 0.588 µM] | 115% [at 0.588 µM] | -3.31% [at 0.587 µM]
CC(C)(Oc1ccc(C2CC2(Cl)Cl)cc1)C(=O)O (stereo not given) | inactive | inactive | inactive | 13.8% and -14.2% | inactive | – | – | – | – | –
CC(=O)N[C@@H](CCC(N)=O)C(=O)O | inactive | inactive | inactive | 11.4% | inactive | – | – | – | – | –
COC(=O)c1cc(S(N)(=O)=O)ccc1OC | inactive | inactive | inactive | 6.75% | inactive | – | – | – | – | –
C[N+](C)(C)CCCCCC[N+](C)(C)C | inactive | inactive | inactive | 10.1% | inactive | – | – | – | – | –
CC1(c2ccccc2)OC(C(=O)O)=CC1=O (stereo not given) | inactive | inactive | inactive | -17.9% | inactive | – | – | – | – | –
CCCCCOC(=O)Nc1nc(=O)n([C@@H]2O[C@H](C)[C@@H](O)[C@H]2O)cc1F | inactive | inactive | inactive | 14.3% and 14.2% | inactive | – | – | – | – | –
COc1ccc(CN(CCN(C)C)c2ncccn2)cc1 | inactive | inactive | inactive | -7.84% | inactive | – | – | – | – | –
Cc1ccc(-c2ccccc2C#N)cc1 | inactive | inactive | inactive | 12.9% | inactive | – | – | – | – | –
CCCN1CCN(c2ccc(C(=O)NC3(C(=O)NCC#N)CCCCC3)cc2)CC1 | inactive | inactive | inactive | -11.1% | inactive | – | – | – | – | –
Cn1c(=O)c2c(ncn2CC2OCCO2)n(C)c1=O | inactive | inactive | inactive | 8.06% and -6.96% | inactive | – | – | – | – | –
COc1ccc(O)cc1 | inactive | inactive | inactive | -1.22% | inactive | – | – | – | – | –
O=c1[nH]cnc2c1ncn2[C@@H]1O[C@H](CO)[C@@H](O)[C@H]1O | inactive | inactive | inactive | 4.44% | inactive | – | – | – | – | –
NC1CCN(c2nc3c(cc2F)c(=O)c(C(=O)O)cn3-c2ccc(F)cc2F)C1 (stereo not given) | inactive | inactive | inactive | -6.92% | inactive | – | – | – | – | –
